High-throughput results deposited in PubChem BioAssay by National Center for Advancing Translational Sciences (NCATS).
The sample as a whole holds a higher share of hits than the screen did.
Pf Dd2 growth: inhibitors of Plasmodium falciparum Dd2 growth; P. falciparum Dd2 growth, SYBR Green, 72 h; Potency, µM (highest dose often 28.9 µM), hits mostly inhibitors; actives 4.3% (n = 120,000); AID 1347417; active = well fitted inhibition curve with a large enough effect; also: nearly all actives have a fitted effect of over 65% in size
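Infected erythrocytes (Dd2, 0.3% parasitemia, 2.5% hematocrit final) are added to compound in RPMI-1640/Albumax II medium, grown 72 h at 37C in low oxygen, then lysed with saponin/Triton-X containing SYBR Green and read by fluorescence.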
A number is an active result; – = inactive; [ ] = another dose, or the depositor's remark.

SMILES | Pf Dd2 growth
Cc1nn(-c2ccc(F)cc2)c(C)c1[C@@H]1C=C[C@@H](NC(=O)c2ccco2)C1 | 6.3µM
Cc1cc(C)n(Cc2ccc(-c3nc(C)no3)cc2)n1 | –
Cc1ccc(S(=O)(=O)N2CCN(C3CCN(Cc4cccnc4)C3=O)CC2)cc1 (stereo not drawn) | –
COc1ccccc1-c1cn2c(n1)CO[C@@H](CNCc1ccc(F)cc1)C2 | –
Cc1ncccc1OCC1CN(Cc2cccc(C(F)(F)F)c2)C(=O)c2c(ccnc2-c2ccc(OCC(=O)O)cc2)O1 (stereo not drawn) | –
Cc1ccc2c(c1)C(C)(c1ccccc1)CC(C)(C)N2C(=O)c1ccc(F)cc1 (stereo not drawn) | 5.6µM
CCOC(=O)c1ccc(N2C(=O)c3[nH]nc(-c4ccc(C)cc4)c3C2c2cccs2)cc1 (stereo not drawn) | 11µM
CCC(=O)N1CCc2sc(C(=O)NCc3ccc4c(c3)OCO4)cc2C1 | –
O=C(NCCC1CCN(C(=O)Nc2cc(F)ccc2F)CC1)C1CC1 | –
CCc1ccc2nc(N3CCN(C(=O)c4ccco4)CC3)sc2c1 | –
CCc1nc2ccc(C(=O)NCCc3ccc(OC)c(OC)c3)cc2nc1CC | –
Cc1ccc(C(=O)N2CCCN(S(C)(=O)=O)C(c3ccccc3)CC(=O)NCC2)cn1 (stereo not drawn) | –
CC1=C[C@@H](CO)[C@H](C(C)C)C[C@H]1Cc1nnc(Cc2c[nH]c3ccccc23)o1 | –
Cn1cc(CNCC2(COc3ccc(C(F)(F)F)cn3)C[C@@H](O)[C@@H](O)C2)cn1 (stereo partly drawn) | –
CCc1ccccc1NC(=O)Cn1c(N(C)Cc2ccccc2)nc(C)cc1=O | –
Cc1nc2cccnc2n1CC1CCCN(C(=O)Nc2ccc(C(F)(F)F)cc2)C1 (stereo not drawn) | –
COc1ccc(C2=C(C(C)=O)Sc3nnc(-c4ccccc4)n3N2C(C)=O)cc1 | –
CCc1ccc(C2=C(C)C(N3CCC(C(=O)Nc4cccc(OC)c4)CC3)=NS2(=O)=O)cc1 | –
Cc1cc(C)nc(-n2nc(C)c3c2N(Cc2ccccc2C)C(=O)CC3c2ccc(Cl)cc2)n1 (stereo not drawn) | 8.9µM
Cc1ccccc1C(=O)N(C)Cc1cccn1C | –
COCCN1C(=O)CC[C@]2(C(=O)NCc3ccc(OC)c(OC)c3)CCCC[C@@H]12 | –
COCCC(=O)N1CCC(C2CCN(S(C)(=O)=O)CC2)C1 (stereo not drawn) | –
C[C@H](O)c1c(-c2ccc(F)cc2)noc1C(=O)N1CCC1 | –
O=C(O)c1ccc2nc(-c3cc4cccc(O)c4oc3=O)[nH]c2c1 | –
Cc1nn(C(=O)CCCC(=O)N2CCC(Cc3nncn3C(C)C)CC2)c2ccccc12 | –
SMILES | Pf Dd2 growth
COc1ccc(/C=C/c2ccc3c(c2)C(=O)N2CC[C@H](NC(=O)COCC(=O)O)[C@H]2C(=O)N3)cc1 | –
Cc1cnc(C(=O)N2CCC(c3noc(-c4ccccn4)n3)C2)cn1 (stereo not drawn) | –[5.79 µM]
CCn1nccc1C(=O)NCCC1CCN(C(=O)Nc2cccc(C)c2)CC1 | –
COC(=O)c1c(NC(=O)c2ccc(C(C)(C)C)cc2)sc2c1CCC(C)C2 (stereo not drawn) | –
Cc1cccc(-c2nn3c(=O)cc(CN4CCN(S(=O)(=O)c5ccc(Cl)cc5)CC4)nc3s2)c1 | 8.9µM
CCc1cccc(C)c1NC(=O)Cn1c(N(C)Cc2ccccc2)nc(C)cc1=O | 11.2µM
COc1ccc(-c2cc(-c3cccc(NC(C)=O)c3)cn3cncc23)cn1 | 2µM
CCNC(=O)N1CCCCCC1CN1CCCC1 (stereo not drawn) | –
CN1CCCN(C[C@@H]2CN(C(=O)c3ccnc4ccccc34)C[C@@H]2CO)CC1 | –
Cc1cccc(OC[C@H]2C[C@@H](N)[C@H](O)[C@@H]2O)n1 | –
CCn1c2c(c(=O)n1-c1ccccc1)CCN(C(=O)c1ccnn1C)C2 | –
O=C(NCc1ccccc1)c1ccc2c(c1)n(Cc1ccc(F)cc1)c(=O)c1ccnn12 | –
COc1ccc(OC)c(NC(=O)c2c(NCc3ccc(C)o3)sc3c2CCC(C)C3)c1 (stereo not drawn) | 11µM
C1=C(c2cc(-c3ccncc3)cn3cncc23)CCOC1 | –
COc1ccc(C(=O)Nc2nc3c(s2)C[C@@H]2[C@](C)(CO)[C@H](O)CC[C@@]2(C)[C@@H]3CC(=O)NCc2ccco2)cc1 | 2µM
O=C(NC1CC(=O)N(c2cccc(F)c2)C1)c1ccc(S(=O)(=O)N2CCOCC2)cc1 (stereo not drawn) | –
CN1C(=O)C2(c3ccccc31)N(c1ccc(Br)cc1)C(=O)CS2(=O)=O (stereo not drawn) | –
O=C(Cc1cccc(F)c1)N1CCC2(CC1)NC(=O)N(Cc1ccccc1)C2=O | –
COC(=O)C1=C(C)N(Cc2cccc(Cl)c2)C(=O)CC1c1ccccc1Cl (stereo not drawn) | –
CS(=O)(=O)N1CCCC(C(=O)NCCN2CCOCC2)CCNC(=O)CC1 (stereo not drawn) | –
Cc1ccc(S(=O)(=O)c2nc(S(=O)(=O)c3ccc(C)cc3)c(NCCCOC(C)C)s2)cc1 | 2.24µM
COCC(=O)NC1CCC12CCN(C(=O)Nc1ccccc1F)CC2 (stereo not drawn) | –
O=C(O)c1ccccc1C(=O)NC[C@H]1Cn2c(-c3ccc(F)cc3)cnc2CO1 | –
COCCNC(=O)[C@@H]1C[C@@H](O)CN1C1CCN(C(=O)C(C)C)CC1 | –
Cc1ncsc1CN1CCCCCCNC(=O)[C@@H]2CCC[C@@H]21 | –
SMILES | Pf Dd2 growth
COc1cccc(NC(=O)CCC2CCN(Cc3noc(C4CC4)n3)CC2)c1 | –
CS(=O)(=O)N1CCC(OC2CCN(C(=O)Nc3ccccc3F)CC2)CC1 | –
Cc1ccccc1Cc1noc(-c2nc(-c3ccc4c(c3)OCO4)no2)n1 | –
Cc1nc(-c2cccc(Cl)c2)n(CC(=O)Nc2cccc(C(C)C)c2)c(=O)c1CCO | 5µM
CCN(CC)C(=O)C(NC(=O)c1ccc(OC)cc1)C1CCN(C(C)=O)CC1 (stereo not drawn) | –
COC(=O)c1c(NC(=O)COc2c(C)ccc(C)c2C)sc2c1CCC(C)C2 (stereo not drawn) | –
COc1ccc(C(=O)N2CCCC2c2noc(COc3ccc(F)cc3)n2)cn1 (stereo not drawn) | –
Cc1ccccc1Nc1c2c(nc3nncn13)CCC2 | –
CN(C)c1ccc(C(=O)N2CCCC(COc3ccccc3C(=O)N3CCCC3)C2)cc1 (stereo not drawn) | 6.3µM
O=C(c1cnccn1)N1CCC2(CC1)NC(=O)N(Cc1cccc(Cl)c1)C2=O | –
CN(Cc1cccnc1)c1nc2c(c(=O)[nH]1)CCN(Cc1ccc(Cl)c(F)c1)CC2 | –[5.79 µM]
O=C(NCc1ccc(F)cc1)[C@@H]1C[C@@H](c2ccc(F)cc2)N([S+](=O)([O-])c2cccnc2)C1 | –
COCCNc1sc(S(=O)(=O)c2ccc(C)cc2)nc1S(=O)(=O)c1ccc(C)cc1 | –
COc1cccc([S+](=O)([O-])N2CCC3(CC2)CC(=O)c2ccc(Cl)cc2O3)c1 | –
COc1cccc(C(=O)N2CCCN(c3cc(-c4ccc(Cl)cc4)[nH]n3)CC2)c1 | 3.98µM
CCCS(=O)(=O)N1CC(c2nc(CCOc3cccc(C)c3)no2)C1 | –
COc1cccc(CCNC(=O)c2c(C)noc2-c2ccccc2OC)c1 | –
Cc1ccc(C(=O)N[C@@H](Cc2ccccc2)C(=O)N2CCCOCCNC(=O)CC2)s1 | –
CC(=O)N1CCC(N2C[C@@H]3OCC(=O)N(CC(N)=O)[C@@H]3C2)CC1 | –
O=C(NCc1ccccc1)c1cc2c(s1)CCN(C(=O)c1ccccc1)C2 | –
c1cnc(-c2nc(Cn3cc(C4CCOC4)nn3)cs2)nc1 (stereo not drawn) | –
